Experimental findings from paper PMC7862700, “An all-to-all approach to the identification of sequence-specific readers for epigenetic DNA modifications on cytosine” are described below.

Test in all cases: DAPPL (digital affinity profiling via proximity ligation, sequencing); 10 mM Tris-HCl pH 7.5, 50 mM NaCl, 1 mM DTT, 4% glycerol, room temperature, 30 min; GST-TFs on glutathione beads, 16-mer random dsDNA library, 0.1% formaldehyde crosslink after washing; high values mean tight binding
Test [1] concerns the target T1, FEV (Homo sapiens, UniProt Q99581 1-238).
T1 sequence: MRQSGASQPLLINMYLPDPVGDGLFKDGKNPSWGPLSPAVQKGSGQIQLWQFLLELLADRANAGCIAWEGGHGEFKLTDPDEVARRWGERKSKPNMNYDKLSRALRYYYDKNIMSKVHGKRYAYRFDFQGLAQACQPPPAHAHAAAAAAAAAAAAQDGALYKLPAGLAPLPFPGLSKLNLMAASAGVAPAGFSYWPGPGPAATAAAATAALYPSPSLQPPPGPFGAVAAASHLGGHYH
The conditions noted are these: protein: recombinant; tags: N-terminal GST; dsDNA, one strand shown. The procedure, abridged: (§1)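 Binding signal is each hexamer's read frequency for a factor divided by its frequency in the tag-only sample. The factors were GST-fused human transcription factors from yeast, captured on glutathione beads, DNA-barcoded and pooled with that sample. Pools were incubated with 200 nmole of a random double-stranded 16-mer DNA library in Tris/NaCl/DTT/glycerol buffer at room temperature for 30 min, then washed, crosslinked with 0.1% formaldehyde, proximity-ligated with BsaI/T4 ligase (1 h, 37 °C), PCR-amplified and sequenced on an Illumina NextSeq500.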

The target in test [2] is ETV5 (Homo sapiens, UniProt P41161 1-510). The conditions noted are these: protein: recombinant; tags: N-terminal GST; dsDNA, one strand shown. The procedure, abridged:
as §1

Test [3] has as its target HSF1 (Homo sapiens, UniProt Q00613 1-529). The conditions noted are these: protein: recombinant; tags: N-terminal GST; chain copies: 3; dsDNA, one strand shown. The procedure, abridged:
as §1

The target in test [4] is T2, SPIC (Homo sapiens, UniProt Q8N5J4 1-248).
T2 sequence: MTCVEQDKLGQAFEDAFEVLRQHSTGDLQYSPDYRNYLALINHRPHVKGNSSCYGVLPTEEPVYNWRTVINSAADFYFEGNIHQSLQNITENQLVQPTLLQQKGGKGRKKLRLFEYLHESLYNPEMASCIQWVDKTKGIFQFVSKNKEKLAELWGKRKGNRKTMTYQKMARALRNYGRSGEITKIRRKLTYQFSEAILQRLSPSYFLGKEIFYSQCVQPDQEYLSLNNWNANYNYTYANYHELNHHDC
The settings on record: protein: recombinant; tags: N-terminal GST; dsDNA, one strand shown. In short, it runs like this: as §1

Test [5] addresses ELF4 (Homo sapiens, UniProt Q99607 1-663). The conditions noted are these: protein: recombinant; tags: N-terminal GST; dsDNA, one strand shown. In short, it runs like this:
as §1

Test [6] deals with T3, ELK4 (Homo sapiens, UniProt P28324-2 1-405).
T3 sequence: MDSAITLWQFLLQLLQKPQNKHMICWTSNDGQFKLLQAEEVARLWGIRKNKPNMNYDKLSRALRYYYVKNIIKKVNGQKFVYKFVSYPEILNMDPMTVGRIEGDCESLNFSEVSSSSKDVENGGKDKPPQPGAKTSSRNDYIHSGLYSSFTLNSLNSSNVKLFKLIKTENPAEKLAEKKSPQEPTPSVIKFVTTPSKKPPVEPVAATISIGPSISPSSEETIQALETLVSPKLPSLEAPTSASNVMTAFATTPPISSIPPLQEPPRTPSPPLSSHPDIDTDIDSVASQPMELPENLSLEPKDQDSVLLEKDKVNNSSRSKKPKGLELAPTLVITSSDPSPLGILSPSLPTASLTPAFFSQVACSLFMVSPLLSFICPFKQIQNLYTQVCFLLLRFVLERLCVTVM
The settings on record: protein: recombinant; tags: N-terminal GST; dsDNA, one strand shown. The procedure, abridged: as §1

For test [7], the target named is T4, ETV2 (Homo sapiens, UniProt O00321 1-342).
T4 sequence: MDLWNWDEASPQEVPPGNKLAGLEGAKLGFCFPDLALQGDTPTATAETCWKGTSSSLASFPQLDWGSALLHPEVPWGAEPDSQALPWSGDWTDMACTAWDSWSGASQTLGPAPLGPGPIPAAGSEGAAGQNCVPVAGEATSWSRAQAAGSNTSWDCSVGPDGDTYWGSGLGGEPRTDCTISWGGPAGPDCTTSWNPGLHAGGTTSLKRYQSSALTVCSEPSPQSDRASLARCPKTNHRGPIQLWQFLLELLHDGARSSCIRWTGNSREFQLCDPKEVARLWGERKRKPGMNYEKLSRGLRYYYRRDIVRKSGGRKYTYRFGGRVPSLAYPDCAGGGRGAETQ
The conditions noted are these: protein: recombinant; tags: N-terminal GST; dsDNA, one strand shown. The procedure, abridged:
as §1

Test [8] concerns the target T5, ELF3 (Homo sapiens, UniProt P78545 1-371).
T5 sequence: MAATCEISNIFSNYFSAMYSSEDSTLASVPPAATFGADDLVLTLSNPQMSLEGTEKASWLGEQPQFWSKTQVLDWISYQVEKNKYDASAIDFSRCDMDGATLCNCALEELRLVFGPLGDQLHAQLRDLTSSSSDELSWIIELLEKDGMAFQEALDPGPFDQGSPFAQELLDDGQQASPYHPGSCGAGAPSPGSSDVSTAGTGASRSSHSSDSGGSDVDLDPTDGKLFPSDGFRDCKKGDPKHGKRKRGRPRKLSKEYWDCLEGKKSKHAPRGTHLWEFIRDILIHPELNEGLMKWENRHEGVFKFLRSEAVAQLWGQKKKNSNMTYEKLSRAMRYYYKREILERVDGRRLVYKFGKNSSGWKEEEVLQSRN
The settings on record: protein: recombinant; tags: N-terminal GST; dsDNA, one strand shown. In short, it runs like this: as §1

The target of test [9] is CRX (Homo sapiens, UniProt O43186 1-299). The settings on record: protein: recombinant; tags: N-terminal GST; dsDNA, one strand shown. In short, it runs like this:
as §1

Test [10] concerns the target ETV1 (Homo sapiens, UniProt P50549 1-477). The conditions noted are these: protein: recombinant; tags: N-terminal GST; dsDNA, one strand shown. The procedure, abridged:
as §1

The target of test [11] is T6, ERF (Homo sapiens, UniProt P50548 1-548).
T6 sequence: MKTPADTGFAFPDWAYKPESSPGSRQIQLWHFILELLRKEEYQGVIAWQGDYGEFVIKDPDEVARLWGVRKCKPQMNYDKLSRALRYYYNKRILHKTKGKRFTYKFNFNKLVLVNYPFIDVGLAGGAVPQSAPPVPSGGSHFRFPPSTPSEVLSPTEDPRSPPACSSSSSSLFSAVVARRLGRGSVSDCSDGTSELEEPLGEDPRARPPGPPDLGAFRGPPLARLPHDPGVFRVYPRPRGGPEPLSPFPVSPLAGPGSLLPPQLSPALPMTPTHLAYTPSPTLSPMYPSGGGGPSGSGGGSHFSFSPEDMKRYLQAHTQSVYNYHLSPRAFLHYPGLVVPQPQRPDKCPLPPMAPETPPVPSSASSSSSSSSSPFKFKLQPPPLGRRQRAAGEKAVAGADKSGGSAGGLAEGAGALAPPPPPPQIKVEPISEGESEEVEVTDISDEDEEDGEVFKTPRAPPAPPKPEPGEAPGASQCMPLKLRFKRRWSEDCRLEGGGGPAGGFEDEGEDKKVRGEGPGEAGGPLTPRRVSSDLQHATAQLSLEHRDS
The settings on record: protein: recombinant; tags: N-terminal GST; dsDNA, one strand shown. The procedure, abridged:
as §1

Test [12] concerns the target T7, ETV3L (Homo sapiens, UniProt Q6ZN32 1-361).
T7 sequence: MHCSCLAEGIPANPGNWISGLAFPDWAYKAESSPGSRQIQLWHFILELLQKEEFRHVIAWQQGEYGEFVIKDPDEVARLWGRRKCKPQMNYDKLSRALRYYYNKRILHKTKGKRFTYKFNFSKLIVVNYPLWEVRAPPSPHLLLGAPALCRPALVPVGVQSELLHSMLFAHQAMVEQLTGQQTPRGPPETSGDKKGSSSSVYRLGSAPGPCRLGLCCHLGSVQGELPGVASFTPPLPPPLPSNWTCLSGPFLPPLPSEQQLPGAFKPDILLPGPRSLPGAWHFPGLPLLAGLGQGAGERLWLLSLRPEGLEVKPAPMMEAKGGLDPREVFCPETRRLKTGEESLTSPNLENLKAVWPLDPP
The conditions noted are these: protein: recombinant; tags: N-terminal GST; dsDNA, one strand shown. In short, it runs like this:
as §1

Test [13] deals with T8, ETS2 (Homo sapiens, UniProt P15036 1-469).
T8 sequence: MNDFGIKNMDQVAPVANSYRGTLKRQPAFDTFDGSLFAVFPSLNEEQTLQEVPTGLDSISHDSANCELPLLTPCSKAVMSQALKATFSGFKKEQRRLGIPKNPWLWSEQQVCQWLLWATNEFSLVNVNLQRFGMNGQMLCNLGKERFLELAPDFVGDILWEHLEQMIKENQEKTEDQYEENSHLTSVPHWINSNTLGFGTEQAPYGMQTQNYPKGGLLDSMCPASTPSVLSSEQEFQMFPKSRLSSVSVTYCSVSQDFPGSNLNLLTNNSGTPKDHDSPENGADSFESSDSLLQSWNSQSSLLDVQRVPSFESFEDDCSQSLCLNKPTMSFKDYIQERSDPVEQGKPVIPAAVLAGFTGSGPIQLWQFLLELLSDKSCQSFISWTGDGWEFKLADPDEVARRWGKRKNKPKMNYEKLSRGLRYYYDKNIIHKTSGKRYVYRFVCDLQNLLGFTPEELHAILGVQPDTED
The conditions noted are these: protein: recombinant; tags: N-terminal GST; dsDNA, one strand shown. The procedure, abridged: as §1

Test [14] deals with T9, SPDEF (Homo sapiens, UniProt O95238 1-335).
T9 sequence: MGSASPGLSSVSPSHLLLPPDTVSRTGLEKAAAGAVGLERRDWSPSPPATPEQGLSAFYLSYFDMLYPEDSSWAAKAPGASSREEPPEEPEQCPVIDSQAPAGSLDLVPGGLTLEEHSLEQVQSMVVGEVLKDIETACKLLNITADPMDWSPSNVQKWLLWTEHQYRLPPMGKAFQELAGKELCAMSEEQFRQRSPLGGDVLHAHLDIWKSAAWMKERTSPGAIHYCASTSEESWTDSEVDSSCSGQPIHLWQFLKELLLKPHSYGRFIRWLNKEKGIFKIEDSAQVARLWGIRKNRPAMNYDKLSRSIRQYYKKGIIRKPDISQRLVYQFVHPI
The conditions noted are these: protein: recombinant; tags: N-terminal GST; dsDNA, one strand shown. The procedure, abridged: as §1

Test [15] addresses T10, ETV7 (Homo sapiens, UniProt Q9Y603 1-341).
T10 sequence: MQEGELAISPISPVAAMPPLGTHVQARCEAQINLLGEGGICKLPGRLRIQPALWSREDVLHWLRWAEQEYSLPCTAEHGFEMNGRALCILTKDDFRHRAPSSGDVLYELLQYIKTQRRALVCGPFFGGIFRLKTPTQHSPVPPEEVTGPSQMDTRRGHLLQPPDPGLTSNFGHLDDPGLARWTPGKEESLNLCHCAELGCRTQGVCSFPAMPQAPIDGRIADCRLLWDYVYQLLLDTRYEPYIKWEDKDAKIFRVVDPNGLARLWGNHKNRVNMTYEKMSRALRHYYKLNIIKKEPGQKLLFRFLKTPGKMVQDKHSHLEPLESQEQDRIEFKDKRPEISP
The settings on record: protein: recombinant; tags: N-terminal GST; dsDNA, one strand shown. The procedure, abridged:
as §1

Test [16] has as its target T11, ELF5 (Homo sapiens, UniProt Q9UKW6-2 1-255).
T11 sequence: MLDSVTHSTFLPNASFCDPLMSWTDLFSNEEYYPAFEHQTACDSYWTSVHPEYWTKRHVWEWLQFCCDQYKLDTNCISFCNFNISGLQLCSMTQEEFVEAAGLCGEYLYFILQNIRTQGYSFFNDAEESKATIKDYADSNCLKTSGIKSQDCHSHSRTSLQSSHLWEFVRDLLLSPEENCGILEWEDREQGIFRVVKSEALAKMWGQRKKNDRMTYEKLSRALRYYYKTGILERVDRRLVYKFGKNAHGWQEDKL
The conditions noted are these: protein: recombinant; tags: N-terminal GST; dsDNA, one strand shown. In short, it runs like this:
as §1

Test [17] has as its target T12, ETV3 (Homo sapiens, UniProt P41162-2 1-143).
T12 sequence: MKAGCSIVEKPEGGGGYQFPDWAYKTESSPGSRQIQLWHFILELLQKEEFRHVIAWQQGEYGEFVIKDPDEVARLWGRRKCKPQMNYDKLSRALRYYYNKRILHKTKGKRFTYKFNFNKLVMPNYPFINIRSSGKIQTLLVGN
The conditions noted are these: protein: recombinant; tags: N-terminal GST; dsDNA, one strand shown. The procedure, abridged: as §1

Test [18] deals with ETV6 (Homo sapiens, UniProt P41212 1-452). The settings on record: protein: recombinant; tags: N-terminal GST; dsDNA, one strand shown. In short, it runs like this: as §1
ETV6, sequence (P41212 whole entry): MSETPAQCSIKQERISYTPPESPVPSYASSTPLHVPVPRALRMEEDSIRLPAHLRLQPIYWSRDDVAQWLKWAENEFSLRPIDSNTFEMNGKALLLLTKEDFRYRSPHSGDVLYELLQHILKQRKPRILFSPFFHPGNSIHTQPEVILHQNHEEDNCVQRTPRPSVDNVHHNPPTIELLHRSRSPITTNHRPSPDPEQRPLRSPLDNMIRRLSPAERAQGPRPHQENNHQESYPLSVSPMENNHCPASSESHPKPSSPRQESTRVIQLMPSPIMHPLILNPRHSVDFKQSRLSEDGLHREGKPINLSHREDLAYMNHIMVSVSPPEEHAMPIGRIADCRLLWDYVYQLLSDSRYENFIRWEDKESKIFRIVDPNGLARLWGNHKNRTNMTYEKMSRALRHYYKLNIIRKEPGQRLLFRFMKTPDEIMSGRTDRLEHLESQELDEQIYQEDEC

ELF4, sequence (Q99607 whole entry): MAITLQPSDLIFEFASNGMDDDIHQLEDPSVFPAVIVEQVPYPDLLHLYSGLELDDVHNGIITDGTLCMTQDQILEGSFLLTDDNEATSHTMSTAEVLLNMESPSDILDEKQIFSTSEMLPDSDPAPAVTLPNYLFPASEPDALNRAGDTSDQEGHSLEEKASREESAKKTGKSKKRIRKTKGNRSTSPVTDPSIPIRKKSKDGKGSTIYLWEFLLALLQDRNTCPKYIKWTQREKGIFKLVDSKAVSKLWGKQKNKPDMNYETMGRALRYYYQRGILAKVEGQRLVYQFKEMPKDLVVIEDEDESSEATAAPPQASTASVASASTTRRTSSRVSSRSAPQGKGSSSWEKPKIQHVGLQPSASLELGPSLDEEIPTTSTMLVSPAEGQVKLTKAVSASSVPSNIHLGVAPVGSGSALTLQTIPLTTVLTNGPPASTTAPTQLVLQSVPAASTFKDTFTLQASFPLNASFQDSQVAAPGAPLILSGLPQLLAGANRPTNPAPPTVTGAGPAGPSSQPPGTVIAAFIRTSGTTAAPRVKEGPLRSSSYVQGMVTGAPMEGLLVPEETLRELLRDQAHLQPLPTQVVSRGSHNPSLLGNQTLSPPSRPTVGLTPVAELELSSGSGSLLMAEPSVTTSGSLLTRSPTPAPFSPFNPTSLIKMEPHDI
HSF1, sequence (Q00613 whole entry): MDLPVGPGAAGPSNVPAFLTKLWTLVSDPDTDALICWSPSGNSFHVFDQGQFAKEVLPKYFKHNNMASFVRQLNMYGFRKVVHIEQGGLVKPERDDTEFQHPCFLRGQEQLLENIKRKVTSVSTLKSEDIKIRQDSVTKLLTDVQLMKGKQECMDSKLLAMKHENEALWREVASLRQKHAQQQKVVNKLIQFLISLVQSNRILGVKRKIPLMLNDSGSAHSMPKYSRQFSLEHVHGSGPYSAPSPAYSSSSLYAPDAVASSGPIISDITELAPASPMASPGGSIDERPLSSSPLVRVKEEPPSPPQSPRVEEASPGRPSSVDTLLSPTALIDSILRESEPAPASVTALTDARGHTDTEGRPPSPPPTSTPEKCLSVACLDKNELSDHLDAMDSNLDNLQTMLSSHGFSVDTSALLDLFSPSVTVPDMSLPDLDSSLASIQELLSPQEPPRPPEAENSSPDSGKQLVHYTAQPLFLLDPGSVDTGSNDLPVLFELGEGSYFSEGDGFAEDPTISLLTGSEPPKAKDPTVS
CRX, sequence (O43186 whole entry): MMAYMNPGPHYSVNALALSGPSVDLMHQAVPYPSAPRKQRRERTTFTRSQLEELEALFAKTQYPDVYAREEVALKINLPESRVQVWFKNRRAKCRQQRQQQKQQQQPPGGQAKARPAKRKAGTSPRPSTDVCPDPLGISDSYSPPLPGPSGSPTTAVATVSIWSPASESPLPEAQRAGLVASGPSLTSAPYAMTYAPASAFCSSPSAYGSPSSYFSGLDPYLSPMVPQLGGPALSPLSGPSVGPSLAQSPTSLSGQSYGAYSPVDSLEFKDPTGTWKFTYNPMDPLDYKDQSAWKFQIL
ETV5, sequence (P41161 whole entry): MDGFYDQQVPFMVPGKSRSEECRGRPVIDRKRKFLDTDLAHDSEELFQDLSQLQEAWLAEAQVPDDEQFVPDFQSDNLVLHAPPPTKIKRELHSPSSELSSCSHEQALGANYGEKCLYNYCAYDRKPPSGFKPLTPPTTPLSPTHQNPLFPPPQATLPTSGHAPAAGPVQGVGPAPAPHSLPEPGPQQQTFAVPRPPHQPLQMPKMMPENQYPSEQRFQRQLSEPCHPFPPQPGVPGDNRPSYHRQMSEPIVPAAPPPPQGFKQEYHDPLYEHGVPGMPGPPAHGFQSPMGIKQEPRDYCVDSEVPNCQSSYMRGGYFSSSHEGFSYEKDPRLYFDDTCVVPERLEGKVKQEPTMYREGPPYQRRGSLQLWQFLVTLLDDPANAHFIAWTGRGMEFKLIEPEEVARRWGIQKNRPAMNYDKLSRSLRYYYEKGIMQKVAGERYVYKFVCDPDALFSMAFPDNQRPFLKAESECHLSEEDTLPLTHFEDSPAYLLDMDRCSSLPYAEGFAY
ETV1, sequence (P50549 whole entry): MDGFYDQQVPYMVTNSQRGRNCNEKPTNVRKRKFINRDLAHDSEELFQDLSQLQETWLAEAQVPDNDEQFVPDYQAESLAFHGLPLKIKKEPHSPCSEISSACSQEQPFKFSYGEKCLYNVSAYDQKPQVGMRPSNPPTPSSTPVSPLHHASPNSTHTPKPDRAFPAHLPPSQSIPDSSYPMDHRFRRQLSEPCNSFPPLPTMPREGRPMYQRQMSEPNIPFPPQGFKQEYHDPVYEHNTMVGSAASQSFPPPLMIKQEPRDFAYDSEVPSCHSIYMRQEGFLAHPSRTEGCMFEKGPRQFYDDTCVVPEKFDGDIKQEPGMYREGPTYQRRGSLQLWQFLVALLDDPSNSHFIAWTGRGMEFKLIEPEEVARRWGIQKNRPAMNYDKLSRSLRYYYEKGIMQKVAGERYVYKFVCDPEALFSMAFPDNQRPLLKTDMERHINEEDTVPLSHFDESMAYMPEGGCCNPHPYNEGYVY

In the case of ACTCGT, the binding signal was 1.2 fold enrichment (6-mer frequency, TF over GST control) in test [1]; 1.22 fold enrichment (6-mer frequency, TF over GST control) in [2]; 1.14 fold enrichment (6-mer frequency, TF over GST control) in test [3]; 1.16 fold enrichment (6-mer frequency, TF over GST control) in test [4]; 1.3 fold enrichment (6-mer frequency, TF over GST control) in [5]; 1.28 fold enrichment (6-mer frequency, TF over GST control) in test [6]. For the same sequence, the binding signal is 1.21 fold enrichment (6-mer frequency, TF over GST control) in test [7]; 1.25 fold enrichment (6-mer frequency, TF over GST control) in test [8]; 1.08 fold enrichment (6-mer frequency, TF over GST control) in test [9]; 1.13 fold enrichment (6-mer frequency, TF over GST control) in [10]; 1.25 fold enrichment (6-mer frequency, TF over GST control) in [11]; 1.26 fold enrichment (6-mer frequency, TF over GST control) in test [12]. The binding signal in test [13] is 1.27 fold enrichment (6-mer frequency, TF over GST control); in [14], 1.14 fold enrichment (6-mer frequency, TF over GST control); in test [15], 1.26 fold enrichment (6-mer frequency, TF over GST control); in [16], 1.24 fold enrichment (6-mer frequency, TF over GST control); in [17] it was 1.21 fold enrichment (6-mer frequency, TF over GST control); in test [18], 1.16 fold enrichment (6-mer frequency, TF over GST control).
